# The list is not random: actives were taken first. Their share in the collection is about 2.4%.
# EP2 antag: EP2 receptor (human) inhibition. hit rate 0.52% among 260,000. inhibition, % at 25 µM. C6 glioma cells expressing human EP2, cAMP TR-FRET; cells stimulated with saturating PGE2. P43116;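 active = percent inhibition above 40 after rounding to a whole number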;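 also: rat C6 glioma host cells with rolipram phosphodiesterase inhibitor present; the protocol text gives 20 µM as final concentration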
# S1P4 agonist: activates the human S1P4 receptor; AID 1509; activation, % at 4.98 µM; S1P4-expressing cell line, agonist reporter assay; hit rate 0.35% among 220,000; O95977; in the data active = activation above about 11%;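 also: 0% = DMSO vehicle and 100% = reference agonist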
# INS promoter inh: TRM-6 insulin promoter activity inhibition | TRM-6 cells (human fetal islet line), insulin promoter-eGFP reporter, imaging; reporter expression induced with tamoxifen | inhibition, % at 2 µM | hit rate 0.9% among 130,000 | AID 1273;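 active = inhibition above the mean plus 3 SD, with well images judged a real hit on visual review, cut at about 60% in these data, passing the limit was not always enough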
# S1P4 antagonist: human S1P4 receptor antagonism; hit rate 0.26% among 220,000; O95977; S1P4-expressing cells, antagonist mode, reporter read-out; AID 1510; inhibition, % at 4.98 µM; in the data active = inhibition above about 29%;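 also: 0% = wells stimulated with agonist and 100% = vehicle wells without agonist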
# S1P3 antag: S1P3 (human) receptor antagonism | CHO S1P3 NFAT-BLA reporter, FRET fluorescence, antagonist mode | inhibition, % at 4.98 µM | hit rate 0.27% among 170,000 | AID 485;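 active = inhibition above the plate cutoff, the mean inhibition of test wells on that plate plus 3 SD, cut at about 28% in these data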;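 also: cells challenged with S1P at its EC80 of 0.8 µM; blue over green emission ratio from cleaved BLA substrate after 4 h stimulation; 0% = S1P-stimulated wells and 100% = unstimulated DMSO-only wells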
# Target sequence (Q99500 whole entry, looked up): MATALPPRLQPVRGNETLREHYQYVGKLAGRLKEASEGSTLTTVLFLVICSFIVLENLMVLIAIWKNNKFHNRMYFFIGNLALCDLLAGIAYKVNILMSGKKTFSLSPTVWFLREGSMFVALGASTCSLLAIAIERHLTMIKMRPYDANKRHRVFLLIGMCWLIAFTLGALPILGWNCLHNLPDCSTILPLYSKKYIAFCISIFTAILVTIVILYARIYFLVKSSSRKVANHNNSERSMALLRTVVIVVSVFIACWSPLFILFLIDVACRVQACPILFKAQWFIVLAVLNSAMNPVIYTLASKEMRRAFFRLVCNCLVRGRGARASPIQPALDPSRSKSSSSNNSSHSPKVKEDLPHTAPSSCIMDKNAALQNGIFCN
# EP2 modulator: EP2 receptor (human) modulation. P43116. hit rate 0.83% among 260,000. induction, % at 25 µM. EP2-expressing cells, cAMP HTRF FRET, PGE2 co-stimulation;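 active = compounds whose cAMP rise, as percent of the full-agonist control response, exceeds 60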;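 also: rat C6 glioma line stably carrying human EP2 under a CMV promoter; the protocol text gives 20 µM as final concentration; 100% = response of wells given 1 µM PGE2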
# An asterisk follows results filed as active; · = not tested or not shown.
SMILES,EP2 antag,S1P4 agonist,INS promoter inh,S1P4 antagonist,S1P3 antag,EP2 modulator
Cc1cc(C(=O)COC(=O)CCc2nc3ccccc3c(=O)[nH]2)c(C)n1CC1CCCO1 (stereo unspecified),5,1,·,-6,-4,-10
Cc1cccc2c1NC(=O)C2(c1ccc(O)cc1)c1ccc(O)cc1,12,-5,-31,98*,·,12
NS(=O)(=O)c1cc2c(cc1Cl)N[C@H](Cc1ccccc1)NS2(=O)=O,53*,·,·,·,·,15
Cc1occc1-c1nnc(SCC(=O)Nc2ccccc2)n1Cc1ccco1,7,·,·,·,·,-10
Oc1cc(CN2COc3ccccc32)c(O)cc1CNC1CCCCC1,118*,·,·,·,·,2
N/C(Cc1ccc([N+](=O)[O-])cc1)=N\OC(=O)c1ccc(Br)o1,5,1,71*,-8,7,-10
O=C(Nc1ccccc1N1CCCCC1)c1ncoc1-c1ccc(F)cc1,9,1,-7,-2,-2,63*
CC1Oc2ccccc2NC1=O (stereo unspecified),10,·,·,·,·,-7
CCc1nnc(NC(=O)CSc2nnc(-c3ccoc3C)n2-c2ccccc2)s1,23,0,81*,-22,-30,-3
Cn1c(=O)c2c(nc(N/N=C/c3ccccc3C(=O)O)n2C)n(C)c1=O,44*,·,·,·,·,17
COc1ccc(Cl)cc1NC(=O)Cn1nc([N+](=O)[O-])c(Br)c1C,19,·,·,·,·,14
CCOC(=O)c1cccc(NC(=O)CN2CCC(n3nnc4cc(C)ccc43)CC2)c1,8,·,·,·,·,-15
COc1ccc(-n2nnnc2SCC(=O)Nc2ccc(C(C)=O)cc2)cc1,4,·,·,·,·,-46
COCCCNC(=O)/C(C#N)=C1\N=C(NC(=O)c2cccs2)c2ccccc21,9,1,·,-1,-1,-10
CCOC(=O)c1cc2c(ccn2C)n1CC(=O)N(Cc1ccccc1)c1ccccc1,8,-3,-30,-9,-4,59
CCC(C)C(=O)Nc1ccc([N+](=O)[O-])cc1OC (stereo unspecified),7,1,·,-9,-7,-25
CC(=S)/C=C1\Sc2ccccc2N1C,13,1,·,-8,·,-12
CCC(C)(C)n1nnnc1C(c1ccc(OC)c(OC)c1)N1CCN(c2cc(Cl)ccc2C)CC1 (stereo unspecified),5,·,·,·,·,25
CCN(CC)S(=O)(=O)c1ccc2nc(SC)sc2c1,12,0,79*,6,·,-18
COC(=O)Sc1nnc(-c2ccc(Br)cc2)o1,45*,0,19,-6,-5,34
CCCCNc1nc(NC)nc(Cl)c1SC,5,2,·,5,-1,63*
CCN1CCN(C(=O)Nc2ccc(Cl)cc2)CC1,14,·,·,·,·,-41
Cn1c(=S)[nH]c2scc(-c3cccs3)c2c1=O,78*,1,·,1,-29,-25
CC1CCc2c(sc3nc(SCC(=O)N4CCCC4)[nH]c(=O)c23)C1 (stereo unspecified),18,·,·,·,·,16
CCCCN(C)C1=Nc2cccc3cccc1c23,·,1,75*,10,·,-14
SMILES,EP2 antag,S1P4 agonist,INS promoter inh,S1P4 antagonist,S1P3 antag,EP2 modulator
CC1(C)N=C(SCC(=O)Nc2ccc(Cl)cc2Cl)C(c2ccccc2)=N1,11,-1,-62,-6,·,11
COc1ccccc1NC(=O)c1sc(NC(=O)COc2ccccc2)c(C#N)c1C,13,·,·,·,·,66*
O=C(N/N=C/c1cc([N+](=O)[O-])ccc1O)c1cc(-c2ccccc2)nc2ccccc12,1,1,·,-9,-14,18
CCN1/C(=C/C=C/C=C/c2sc3ccccc3[n+]2CC)Sc2ccccc21,50*,1,-355,-3,-3,-64
CN1CC(c2ccccc2)C2(SC(=S)N(Cc3ccco3)C2=O)C12C(=O)Nc1ccccc12 (stereo unspecified),9,1,-29,6,·,61*
Cc1cc(C(=O)NCC2COc3ccccc3O2)c2ccccc2n1 (stereo unspecified),4,2,83*,-18,-2,-26
Cc1cc(C(=O)CCl)c(C)n1CCc1ccc(F)cc1,7,-3,100*,19,-8,-89
O=C(O)c1cccc(NC(=S)N/N=C/c2cccc(O)c2)c1,5,-1,78*,-2,-16,-26
O=S(=O)(O)c1ccc2c(N=Nc3cccc4ccccc34)c(O)c(S(=O)(=O)O)cc2c1,57*,·,·,·,·,-17
Cn1c(=O)n(C)c2cc([N+](=O)[O-])c(N3CCN(C(=O)c4ccccc4)CC3)cc21,26,2,10,-7,·,10
Brc1cccc(Cn2c(-c3cncs3)nc3ccccc32)c1,10,0,13,-12,·,61*
CC(=O)[C@]1(O)Cc2c(O)c3c(c(O)c2[C@@H](O[C@H]2C[C@H](N)[C@H](O)[C@H](C)O2)C1)C(=O)c1ccccc1C3=O,22,·,·,·,·,-13
COCC(C)n1c(C)cc(C(=O)Cn2c(=O)oc3ccccc32)c1C (stereo unspecified),·,-2,79*,23,11,27
COc1cccc(N2CCN(c3ncnc4c3[nH]c3ccc(F)cc34)CC2C)c1 (stereo unspecified),99*,-4,50,22,·,-55
N#C/C(C(=O)NCCc1ccccc1)=C1/N=C(NC(=O)c2cccs2)c2ccccc21,13,1,·,-6,2,63*
C[N+]1(CCCC[N+]2(C)CCCCCCC2)CCCCCCC1,46*,·,·,·,·,20
CCOc1ccc(OCC)c(NC(=O)CN2CCN(c3ccccc3OC)CC2)c1,21,·,·,·,·,9
CC(C)(C)c1ccc(O)c(CN(Cc2cc(C(C)(C)C)ccc2O)c2ccccc2)c1,55*,·,·,·,·,5
c1ccc(C2=Nn3c(nnc3-c3ccncc3)SC2)cc1,·,0,·,-15,2,53
Cc1ccc2cc(C#N)c(SCC(=O)Nc3ccc(Br)cc3)nc2c1,9,·,·,·,·,2
NC(=O)c1nc(-c2ccc3ncccc3c2)nc2c1[nH]c(=O)n2CCc1ccccc1,9,·,·,·,·,-49
COc1cccc(C(=O)CSc2nnc(-c3ccco3)n2Cc2ccco2)c1,16,·,·,·,·,-40
CCc1nn(CC(=O)N(Cc2ccncc2)C2CC2)c(=O)c2cc3occc3n12,·,·,·,·,·,16
C/C(N)=C(/C#N)C(=O)COC(=O)c1ccncc1,8,1,18,-12,-10,-5
CCCC(=O)N1CCC(c2nc3c(nnn3Cc3ccc(Cl)cc3Cl)c(=O)[nH]2)CC1,7,·,·,·,·,34
CCn1c(=O)c2c(nc(SCC(=O)Nc3cccc(F)c3)n2C)n(C)c1=O,5,·,·,·,·,-59
CCOc1ccc(C(=O)Oc2ccc(NC(C)=O)cc2)cc1,7,1,·,-15,-11,-10

# From PubChem
